# Data from paper PMC5540273 (PLoS ONE, 2017).
# Like-named read-outs stand apart in the source and are kept apart here.
# Key:
# p38-alpha = test system: T1, p38-alpha; conditions: n = 1
# T1 construct: gene MAPK14
# ULK3 = conditions: concentration: 1 μM, replicates: in singlicate; n = 1
# VEGFR2 = test system: T2, VEGFR2; conditions: concentration: 1 μM, replicates: in singlicate; n = 1
# T2 construct: gene KDR
# VPS34 = test system: T3, VPS34; conditions: concentration: 1 μM, replicates: in singlicate; n = 1
# T3 construct: gene PIK3C3
# VRK2 = conditions: concentration: 1 μM, replicates: in singlicate; n = 1
# WEE1 = conditions: concentration: 1 μM, replicates: in singlicate; n = 1
# WEE2 = conditions: concentration: 1 μM, replicates: in singlicate; n = 1
# WNK1 = conditions: concentration: 1 μM, replicates: in singlicate; n = 1
# WNK2 = conditions: concentration: 1 μM, replicates: in singlicate; n = 1
# WNK3 = conditions: concentration: 1 μM, replicates: in singlicate; n = 1
# WNK4 = conditions: concentration: 1 μM, replicates: in singlicate; n = 1
# YANK1 = test system: T4, YANK1; conditions: concentration: 1 μM, replicates: in singlicate; n = 1
# T4 construct: gene STK32A
# YANK2 = test system: T5, YANK2; conditions: concentration: 1 μM, replicates: in singlicate; n = 1
# T5 construct: gene STK32B
# YANK3 = test system: T6, YANK3; conditions: concentration: 1 μM, replicates: in singlicate; n = 1
# T6 construct: gene STK32C
# YES = test system: T7, YES; conditions: concentration: 1 μM, replicates: in singlicate; n = 1
# T7 construct: gene YES1
# YSK1 = test system: T8, YSK1; conditions: concentration: 1 μM, replicates: in singlicate; n = 1
# T8 construct: gene STK25
# YSK4 = test system: T9, YSK4; conditions: concentration: 1 μM, replicates: in singlicate; n = 1
# T9 construct: gene MAP3K19
# ZAK = conditions: concentration: 1 μM, replicates: in singlicate; n = 1
# ZAP70 = conditions: concentration: 1 μM, replicates: in singlicate; n = 1
# p38-beta = test system: T10, p38-beta; conditions: concentration: 1 μM, replicates: in singlicate; n = 1
# T10 construct: gene MAPK11
# [1] = concentration: 1 μM, replicates: in singlicate
# 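Note: KINOMEscan kinase panel screen.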
smiles,measurement,setting,value
O=C(NCc1cccs1)c1cc(C(=O)c2c(Cl)cccc2Cl)c[nH]1 [GW823670],%Inh,p38-alpha; 1 µM,23%
CC(C)(C)c1ccc(C(=O)Nc2cn3cc(-c4ccccc4)ccc3n2)cc1,%Inh,ULK3,12%
same,%Inh,VEGFR2,0%
same,%Inh,VPS34,0%
same,%Inh,VRK2,1%
same,%Inh,WEE1,6%
same,%Inh,WEE2,0%
same,%Inh,WNK1,0%
same,%Inh,WNK2,0%
same,%Inh,WNK3,0%
same,%Inh,WNK4,16%
same,%Inh,YANK1,0%
same,%Inh,YANK2,0%
same,%Inh,YANK3,0%
same,%Inh,YES,2%
same,%Inh,YSK1,0%
same,%Inh,YSK4,21%
same,%Inh,ZAK,14%
same,%Inh,ZAP70,0%
same,%Inh,p38-alpha; [1],0%
same,%Inh,p38-beta,11%
Cc1ccc(Oc2ccc(Nc3ncnc4cc[nH]c34)cc2C)cn1,%Inh,ULK3,22%
same,%Inh,VEGFR2,15%
same,%Inh,VPS34,20%
same,%Inh,VRK2,0%
same,%Inh,WEE1,0%
same,%Inh,WEE2,0%
same,%Inh,WNK1,0%
same,%Inh,WNK2,0%
same,%Inh,WNK3,10%
same,%Inh,WNK4,0%
same,%Inh,YANK1,5%
same,%Inh,YANK2,22%
same,%Inh,YANK3,11%
same,%Inh,YES,3%
same,%Inh,YSK1,0%
same,%Inh,YSK4,14%
same,%Inh,ZAK,5%
same,%Inh,ZAP70,0%
same,%Inh,p38-alpha; [1],5%
same,%Inh,p38-beta,28%
Cl.c1ccc(Cn2cnc3cc(Nc4ncnc5ccccc45)ccc32)cc1 [GW272142],%Inh,ULK3,5%
same,%Inh,VEGFR2,0%
same,%Inh,VPS34,0%
same,%Inh,VRK2,0%
same,%Inh,WEE1,4%
same,%Inh,WEE2,12%
same,%Inh,WNK1,2%
same,%Inh,WNK2,21%
same,%Inh,WNK3,35%
same,%Inh,WNK4,44%
same,%Inh,YANK1,0%
same,%Inh,YANK2,0%
same,%Inh,YANK3,18%
same,%Inh,YES,7%
same,%Inh,YSK1,0%
same,%Inh,YSK4,29%
same,%Inh,ZAK,0%
same,%Inh,ZAP70,21%
same,%Inh,p38-alpha; [1],0%
same,%Inh,p38-beta,0%
CN(C)c1cc(-c2ccc3c(N)n[nH]c3c2)nc(N)n1 [GSK2219329],%Inh,ULK3,9%
same,%Inh,VEGFR2,3%
same,%Inh,VPS34,0%
same,%Inh,VRK2,0%
same,%Inh,WEE1,3%
same,%Inh,WEE2,1%
same,%Inh,WNK1,3%
same,%Inh,WNK2,0%
same,%Inh,WNK3,15%
same,%Inh,WNK4,32%
same,%Inh,YANK1,7%
same,%Inh,YANK2,0%
same,%Inh,YANK3,0%
same,%Inh,YES,1%
same,%Inh,YSK1,12%
same,%Inh,YSK4,16%
same,%Inh,ZAK,92.5%
same,%Inh,ZAP70,0%
same,%Inh,p38-alpha; [1],0%
same,%Inh,p38-beta,0%
O=c1cc(N2CCOCC2)nc2n(Cc3ccc(F)c(Cl)c3)ccn12 [GSK2297099],%Inh,ULK3,8%
same,%Inh,VEGFR2,4%
same,%Inh,VPS34,95.2%
same,%Inh,VRK2,0%
same,%Inh,WEE1,2%
same,%Inh,WEE2,3%
same,%Inh,WNK1,8%
same,%Inh,WNK2,4%
same,%Inh,WNK3,5%
same,%Inh,WNK4,6%
same,%Inh,YANK1,1%
same,%Inh,YANK2,11%
same,%Inh,YANK3,0%
same,%Inh,YES,11%
same,%Inh,YSK1,18%
same,%Inh,YSK4,6%
same,%Inh,ZAK,5%
same,%Inh,ZAP70,0%
same,%Inh,p38-alpha; [1],0%
same,%Inh,p38-beta,0%
CCc1nc(-c2cccc(C)c2)c(-c2ccncc2)s1,%Inh,ULK3,12%
same,%Inh,VEGFR2,0%
same,%Inh,VPS34,0%
same,%Inh,VRK2,0%
same,%Inh,WEE1,0%
same,%Inh,WEE2,0%
same,%Inh,WNK1,0%
same,%Inh,WNK2,0%
same,%Inh,WNK3,0%
same,%Inh,WNK4,0%
same,%Inh,YANK1,36%
same,%Inh,YANK2,16%
same,%Inh,YANK3,0%
same,%Inh,YES,7%
same,%Inh,YSK1,0%
same,%Inh,YSK4,8%
same,%Inh,ZAK,0%
same,%Inh,ZAP70,0%
same,%Inh,p38-alpha; [1],72%
same,%Inh,p38-beta,52%
COc1cccc(C2=C(Nc3cccc(C(=O)O)c3)C(=O)NC2=O)c1 [SB-390770],%Inh,ULK3,9%
same,%Inh,VEGFR2,11%
same,%Inh,VPS34,34%
same,%Inh,VRK2,16%
same,%Inh,WEE1,0%
same,%Inh,WEE2,7%
same,%Inh,WNK1,3%
same,%Inh,WNK2,18%
same,%Inh,WNK3,5%
same,%Inh,WNK4,0%
same,%Inh,YANK1,12%
same,%Inh,YANK2,0%
same,%Inh,YANK3,16%
same,%Inh,YES,8%
same,%Inh,YSK1,0%
same,%Inh,YSK4,14%
same,%Inh,ZAK,41%
same,%Inh,ZAP70,7%
same,%Inh,p38-alpha; [1],0%
same,%Inh,p38-beta,11%
COc1cc2ncn(-c3cc(OCc4ccncc4)c(C(N)=O)s3)c2cc1OC [GSK336313],%Inh,ULK3,9%
same,%Inh,VEGFR2,7%
same,%Inh,VPS34,5%
same,%Inh,VRK2,0%
same,%Inh,WEE1,33%
same,%Inh,WEE2,15%
same,%Inh,WNK1,7%
same,%Inh,WNK2,0%
same,%Inh,WNK3,10%
same,%Inh,WNK4,0%
same,%Inh,YANK1,8%
same,%Inh,YANK2,0%
same,%Inh,YANK3,4%
same,%Inh,YES,0%
same,%Inh,YSK1,35%
same,%Inh,YSK4,30%
same,%Inh,ZAK,1%
same,%Inh,ZAP70,0%
same,%Inh,p38-alpha; [1],5%
same,%Inh,p38-beta,0%
CCCNC(=O)Nc1ccc(Oc2ncnc3ccn(C)c23)cc1,%Inh,ULK3,30%
same,%Inh,VEGFR2,13%
same,%Inh,VPS34,34%
same,%Inh,VRK2,0%
same,%Inh,WEE1,0%
same,%Inh,WEE2,13%
same,%Inh,WNK1,0%
same,%Inh,WNK2,3%
same,%Inh,WNK3,0%
same,%Inh,WNK4,0%
same,%Inh,YANK1,0%
same,%Inh,YANK2,8%
same,%Inh,YANK3,13%
same,%Inh,YES,0%
same,%Inh,YSK1,3%
same,%Inh,YSK4,33%
same,%Inh,ZAK,1%
same,%Inh,ZAP70,0%
same,%Inh,p38-alpha; [1],2%
same,%Inh,p38-beta,15%
